This passage reports outcome and Potency results from PubChem BioAssay (NCATS).

Experiment in all cases: qHTS profiling for inhibitors of Plasmodium falciparum proliferation (AID 504749); also: nearly all actives have a fitted effect of over 60% in size
What all share (details): P. falciparum in erythrocytes, SYBR Green DNA, 72 h; series mostly up to 28.7 µM
A general note: In qHTS, concentration-response curves come from the screen itself.

One test relates to CP268. The method in brief:
(§1)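 P. falciparum-infected erythrocytes (0.3% parasitemia, 2.5% hematocrit final) were exposed to compounds for 72 h at 37 C in 5% CO2, then lysed with SYBR Green buffer overnight at room temperature; parasite DNA fluorescence was normalized to artemisinin and DMSO controls.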

The test system of a further test is CP269. The method in brief:
as §1

In a further test the test system is CP286. In outline: as §1
The next test relates to CP291. The method in brief:
as §1

For another test, the system named is CP305. In outline:
as §1

The next test has as its system CP315. The method in brief:
as §1

The next test deals with CP325. The method in brief:
as §1

A further test deals with CP329. In outline:
as §1

Another test deals with CP335. The method in brief: as §1
The test system of the next test is DFO2036. The method in brief:
as §1

In another test the test system is DIV14. In outline:
as §1

Another test relates to DIV17. In outline:
as §1

Another test deals with DIV30. In outline:
as §1

A further test concerns Dd2. In outline:
as §1

A further test relates to ECU. In outline:
as §1

A further test deals with FAB9. The method in brief:
as §1

The test system of a further test is GB4. The method in brief:
as §1

Another test deals with HB3. The method in brief: as §1
For a further test, the system named is ICS. The method in brief:
as §1

The test system of another test is CP297. The method in brief: as §1

Inconclusive results are not listed. Calls of active or inactive are those of the source. Calls follow the shape of the dose curve; as a rule, active = well fitted inhibition curve with a large enough effect; inconclusive = small, poorly fitted or top-dose-only effect; inactive = flat fitted curve, though single readings scatter.
Potency is read from the fitted curve at half-maximal effect.

Regarding `CC(C)NC[C@H](O)COc1ccc(CC(N)=O)cc1`, the call with CP268, in the test with CP269, with CP286, with CP291, in the test on CP305 and with CP315 was inactive. For the same compound, the outcome in the test on CP329, with DIV30 and in the test with FAB9 was inactive. Moreover, the Potency entry with CP325, in the test on CP335, in the test on DFO2036, in the test with DIV14, in the test on DIV17 and in the test with Dd2 was “inactive” in each case. In addition, the Potency entry with ECU, with GB4, with HB3 and in the test with ICS was “inactive” each time.

With `c1ccc(C2CN3CCSC3=N2)cc1` (stereo not given), the compound was classed as inactive in the test on CP315. Moreover, the Potency in the test on CP325 was 16.9 µM (active); in the test with CP335 it was 5.36 µM (active); in the test on DFO2036, 6.31 µM (active); with DIV14, 2.69 µM (active); in the test on DIV17, 3.01 µM (active); in the test with Dd2 it was 3.98 µM (active). Also, the Potency in the test on ECU was 8.91 µM (active); in the test with GB4, 8.49 µM (active); with HB3, 3.16 µM (active); with ICS, 1.26 µM (active).

On to `CCCCCCCCCCCCCCCCCCOC[C@H](COP(=O)([O-])OCC[N+](C)(C)C)OC`, for which the compound was classed as inactive with CP268, in the test on CP269, with CP286, with CP291, with CP297 and with CP305. The compound was classed as inactive with CP315, with CP329, in the test with DIV30 and in the test on FAB9. Besides, the Potency entry with CP325, in the test on CP335, in the test with DFO2036, in the test with DIV14, with DIV17 and in the test with Dd2 was “inactive” in each case. Also, the Potency entry in the test on ECU, in the test with GB4, in the test with HB3 and with ICS was “inactive” throughout.

In the case of `CN1C2CCC1CC(OC(c1ccccc1)c1ccccc1)C2` (stereo not given), the call in the test on CP315, in the test on CP329 and in the test with FAB9 was inactive. The Potency with DIV14 is 4.78 µM (active); in the test on DIV17 it was 3.01 µM (active); in the test on ICS it was 0.178 µM (active). Also, in the test with HB3, the Potency entry was “inactive”.

Regarding `CCCCCCCCCCCCCCC[C@H](O)[C@H](N)CO`, the call with CP268, in the test on CP269, in the test with CP286, in the test on CP291, in the test with CP297 and with CP305 was inactive. Besides, the result in the test with CP315, with CP329, in the test on DIV30 and in the test on FAB9 was inactive. Besides, the Potency entry in the test on CP325, in the test on CP335, in the test with DFO2036, in the test on DIV14, with DIV17 and in the test with ECU was “inactive” throughout. Besides, the Potency entry with GB4 and in the test on HB3 was “inactive” throughout.

With `CC(O)C(O)[C@H]1CNc2nc(N)[nH]c(=O)c2N1` (stereo not given in full), the call in the test on CP268, in the test on CP269, in the test on CP286, in the test with CP291, with CP297 and in the test with CP305 was inactive. In addition, the call in the test with CP315, in the test on CP329, with DIV30 and in the test on FAB9 was inactive. The Potency result with CP325, with CP335, in the test with DFO2036, with DIV14, in the test on DIV17 and with Dd2 was “inactive” each time. The Potency entry in the test with ECU, in the test with GB4, in the test on HB3 and in the test on ICS was “inactive” each time.
